Assays:
Assay in all cases: PBM binding z-score (relative to random genomic background probes); higher = stronger binding; sequences stand for … in GC…GCGATTGACAGCGTAGAATGAAGG
[1] = system: FXR:RXRa (NR concentration 270 nM, RXRa partner concentration 90 nM)
Outline: (§1)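 The probes on custom Agilent 4×180K protein-binding microarrays were double-stranded, with 34-nt variable regions bearing direct-repeat seeds, single-nucleotide variants, half-site ablations and random human genomic background sequences. Incubation lasted 1 h with ligand-free nuclear receptor dimers in PBS pH 7.4, 2% milk, 0.02% Triton X-100, 1 mM DTT, 0.2 mg/mL BSA and 0.4 mg/ml salmon testes DNA. Antibodies against each partner (one per run) detected bound dimers, and fluorescence scans were regression-normalized. Binding z-scores take the random background probes as reference.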

[2] = system: LXRa:RXRa (NR concentration 270 nM, RXRa partner concentration 90 nM)
Outline: as §1

[3] = system: LXRa homodimer (NR concentration 270 nM)
Outline: as §1

[4] = system: LXRb:RXRa (NR concentration 270 nM, RXRa partner concentration 90 nM)
Outline: as §1

[5] = system: LXRb homodimer (NR concentration 270 nM)
Outline: as §1

[6] = system: PPARa:RXRa (NR concentration 270 nM, RXRa partner concentration 90 nM)
Outline: as §1

[7] = system: PPARg:RXRa (NR concentration 180 nM, RXRa partner concentration 90 nM)
Outline: as §1

[8] = system: PPARg:RXRa 270nM:90nM, anti-RXR (NR concentration 270 nM, RXRa partner concentration 90 nM)
Outline: as §1

[9] = system: PPARg:RXRa 30nM:10nM, anti-RXR (NR concentration 30 nM, RXRa partner concentration 10 nM)
Outline: as §1

[10] = system: PPARg:RXRa 90nM:30nM, anti-RXR (NR concentration 90 nM, RXRa partner concentration 30 nM)
Outline: as §1

[11] = system: PPARg:RXRa DBDmut IVT, anti-RXR (DBD mutation: RXRa K156A/R161A, NR concentration 270 nM, RXRa partner concentration 90 nM)
Outline: as §1

[12] = system: PPARg:RXRa IVT, anti-PPARg (NR concentration 270 nM, RXRa partner concentration 90 nM)
Outline: as §1

[13] = system: PPARg DBDmut:RXRa IVT, anti-PPARg (DBD mutation: PPARg1 K132A/R137A, NR concentration 270 nM, RXRa partner concentration 90 nM)
Outline: as §1

[14] = system: PPARg DBDmut IVT, anti-PPARg (DBD mutation: PPARg1 K132A/R137A, NR concentration 270 nM)
Outline: as §1

[15] = system: PPARg homodimer (NR concentration 180 nM)
Outline: as §1

[16] = system: PXR:RXRa (NR concentration 270 nM, RXRa partner concentration 90 nM)
Outline: as §1

[17] = system: PXR homodimer (NR concentration 270 nM)
Outline: as §1

[18] = system: RARa:RXR (NR concentration 270 nM, RXRa partner concentration 90 nM)
Outline: as §1

[19] = system: RARa homodimer (NR concentration 270 nM)
Outline: as §1

[20] = system: RARb:RXRa (NR concentration 270 nM, RXRa partner concentration 90 nM)
Outline: as §1

Sequence	PBM binding z-score [1]	PBM binding z-score [2]	PBM binding z-score [3]	PBM binding z-score [4]	PBM binding z-score [5]	PBM binding z-score [6]	PBM binding z-score [7]	PBM binding z-score [8]	PBM binding z-score [9]	PBM binding z-score [10]	PBM binding z-score [11]	PBM binding z-score [12]	PBM binding z-score [13]	PBM binding z-score [14]	PBM binding z-score [15]	PBM binding z-score [16]	PBM binding z-score [17]	PBM binding z-score [18]	PBM binding z-score [19]	PBM binding z-score [20]
CGAACGAAGGCATGAGTTGATAGCAAATGCCGAT	-0.766	-0.753	-0.489	-0.751	-1.09	-0.568	0.575	-0.579	-0.739	-0.741	-0.501	-0.459	-1.26	-0.962	-0.786	-0.575	-0.461	-0.544	-0.843	-0.545
CGACCAAGGTCAGAGAGGTCAGTGAATGCCGAGT	6	4.97	2.61	4.23	-0.0164	4.64	3.68	4.21	1.11	2.69	2.95	3.5	0.125	-0.614	5.33	6.21	12.7	5.78	2.47	5.18
ATATGTAGGTTAGCTGGGGTCATTTAGACTAGGC	4.36	5.92	3.36	4.92	1.13	5.22	5.68	5.12	2.41	4.22	6.26	6.32	1.68	2.06	2.64	6.23	3.22	5.08	0.828	2.89
TCTAGTTGGTCAAAGGGCACACACTCGAAATGCG	1.38	1.56	0.344	1.48	0.0761	4.28	8.25	7.85	7.7	8.57	2.22	3.89	0.5	0.679	1.73	1.7	0.178	2.72	0.588	2.6
CCTTACGGGTCACGAGGTTATAGCTCGACGAGCG	6.98	4.79	0.064	3.92	0.048	6.3	7.52	6.72	3.42	5.91	3.64	5.56	3.54	1.04	3.72	4.94	-0.0531	6.5	1.15	4.36
CAAACTAGGTCACCGGAGGGTCAAAGTCCGCATG	5.69	5.1	1.95	4.16	0.645	5.86	8.8	7.65	4.96	7.5	8.31	8.77	2.75	0.546	4.78	5.16	0.605	6.42	1.73	4.89
ATATGTAGGTTACATCCGGATCATTCAGGCTATG	0.642	3.17	0.493	1.65	0.498	3.35	5.19	4.14	1.64	3.4	7.7	7.49	3.14	2.67	1	0.73	0.559	1.04	0.899	1.05
CCAGTCAGGTGAGAAGGTAACTCAGCCTCGATTA	0.104	0.00917	-0.218	-0.0607	-0.774	0.601	0.294	1.13	-0.0852	0.619	1.41	1.02	-1.66	-1.63	0.612	-0.228	-0.000389	0.355	0.15	0.754
CCTTACGGGTCACGAAGTTATAGCACGACGAGCG	6.04	3.71	-0.266	3.39	-0.139	5.75	6.25	5.64	2.5	4.43	3.76	4.76	0.631	-0.0727	1.89	3.31	-0.0842	3.86	0.765	4.51
CTCGAAAGGTCGTGCTCAGGTGAGAATACCAAAC	5.2	3.74	0.081	3.51	0.321	4.86	2.81	3.77	1.19	2.44	0.69	1.89	0.151	0.41	2.63	3.35	0.0262	4.6	0.317	3.93
GCGACTGGGGCATCAACAGGTTACCATAACTTAA	-0.21	0.22	-0.147	1.42	-0.367	1.48	1.15	0.92	-0.0267	0.231	3.85	3.26	0.132	-0.496	0.784	0.139	-0.425	0.551	-0.516	0.911
TCATATAGGAAAAGGTGAAAGTCGAACGATATGA	1.2	1.15	-0.161	1.4	-0.24	2.46	1.45	3.09	4.54	4.05	1.88	1.52	1.28	0.696	0.985	0.902	-0.139	1.54	0.581	1.93
TCATATAGGTAAAGGGGAAAGTCGAACGATATGA	0.639	0.796	-0.0838	0.901	0.0683	2.18	2.99	4.18	4.55	4.52	4.16	2.85	1.41	1.19	0.621	0.551	0.506	0.562	0.996	0.83
ATACCAAGGTGATCGTGAGGTAGTTGATACTAAC	0.206	-0.121	-0.314	-0.148	-0.349	0.00448	0.267	-0.218	-0.0247	-0.173	0.454	0.993	1.09	0.92	-0.0605	-0.117	0.172	-0.156	0.171	0.566
TCTTGTAGATCAAAGGTTAAAAAAGCCGAAGCCT	1.88	2.35	0.549	2.44	0.41	4.79	8.35	8.18	7.69	9.24	2.16	3.58	0.744	0.625	1.22	2.17	0.0944	3.21	0.327	1.69
GCGACTCGGGCAAAGCAGGTTACCATAAGGTTGG	-0.00273	-0.166	-0.636	-0.448	-1.41	0.221	0.413	-0.165	-0.926	-0.846	0.437	0.613	-1.22	-1.92	-0.783	-0.339	-0.681	0.418	-0.821	0.403
AGAATGAGGTTAAGATCTGGGAAACAGAATACAT	1.95	1.82	-0.135	1.51	-0.0689	3.64	2.13	2.39	0.969	1.84	2.76	3	1.23	0.832	0.543	1.03	0.115	1.69	0.301	1.9
CCTTACGGGTCACTGACAGGTTACAGCATTTGGA	5.61	3.93	0.335	3.43	-0.275	5.01	4.41	4.6	1.49	3.28	3.39	4.02	0.114	-0.264	2.85	3.59	0.0317	4.5	0.367	4.06

Source: the supplement of paper PMC6555819
